Measured values taken from PubChem BioAssay (Tox21).
Where “and” joins values, the source holds several entries; their conditions need not be identical. Equal entries are not always repeated. Some structures have more than one record in an assay (separate samples or runs), and their calls can disagree. Calls of active or inactive are those of the source. A call without a number means that no potency is given here. Unless noted, the call rests on the fitted dose curve; in most records, active means well fitted curve in the direction sought with a large enough effect in the repeat runs; inconclusive means weak or mixed curves; inactive means no such curve, though single readings can be large; an effect the other way counts as inactive or inconclusive.

Columns and labels:
[1] = qHTS assay to identify small molecule antagonists of the glucocorticoid receptor (GR) signaling pathway - cell viability counter screen (AID 720693); further: nearly all actives have a fitted effect of over 55% in size
[2] = qHTS assay for identifying genotoxic compounds that show differential cytotoxicity against isogenic chicken DT40 cell lines with known DNA damage response pathways - wild type cell line (AID 743012); further: nearly all actives have a fitted effect of over 60% in size; further: potency means the concentration at half of the fitted maximal effect
Outline: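 Wild-type DT40 cells (300/well) exposed to compounds for 40 hours at 37 C/5% CO2. Viability read by CellTiter-Glo luminescence after 30 min at room temperature.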

[3] = qHTS assay for identifying genotoxic compounds that show differential cytotoxicity against isogenic chicken DT40 cell lines with known DNA damage response pathways - Rad54/Ku70 mutant cell line (AID 743015); further: nearly all actives have a fitted effect of over 60% in size; further: potency means the concentration at half of the fitted maximal effect
[4] = qHTS assay to identify small molecule antagonists of the androgen receptor (AR) signaling pathway - cell viability counter screen (AID 743033; further: nearly all actives have a fitted effect of over 45% in size; further: potency means the concentration at half of the fitted maximal effect)
[5] = biological target: Androgen receptor (Homo sapiens) (UniProt P10275); assay: qHTS assay to identify small molecule antagonists of the androgen receptor (AR) signaling pathway (AID 743035; active means well fitted inhibition curve with a large enough effect in the signal ratio in the repeat runs, not every such curve was filed as active; inconclusive means weak or mixed curves, or effect the other way; inactive means no such curve, though single readings can be large or run the other way; the % refers to the signal ratio)
Chain of Androgen receptor (Homo sapiens) (P10275 whole entry, looked up): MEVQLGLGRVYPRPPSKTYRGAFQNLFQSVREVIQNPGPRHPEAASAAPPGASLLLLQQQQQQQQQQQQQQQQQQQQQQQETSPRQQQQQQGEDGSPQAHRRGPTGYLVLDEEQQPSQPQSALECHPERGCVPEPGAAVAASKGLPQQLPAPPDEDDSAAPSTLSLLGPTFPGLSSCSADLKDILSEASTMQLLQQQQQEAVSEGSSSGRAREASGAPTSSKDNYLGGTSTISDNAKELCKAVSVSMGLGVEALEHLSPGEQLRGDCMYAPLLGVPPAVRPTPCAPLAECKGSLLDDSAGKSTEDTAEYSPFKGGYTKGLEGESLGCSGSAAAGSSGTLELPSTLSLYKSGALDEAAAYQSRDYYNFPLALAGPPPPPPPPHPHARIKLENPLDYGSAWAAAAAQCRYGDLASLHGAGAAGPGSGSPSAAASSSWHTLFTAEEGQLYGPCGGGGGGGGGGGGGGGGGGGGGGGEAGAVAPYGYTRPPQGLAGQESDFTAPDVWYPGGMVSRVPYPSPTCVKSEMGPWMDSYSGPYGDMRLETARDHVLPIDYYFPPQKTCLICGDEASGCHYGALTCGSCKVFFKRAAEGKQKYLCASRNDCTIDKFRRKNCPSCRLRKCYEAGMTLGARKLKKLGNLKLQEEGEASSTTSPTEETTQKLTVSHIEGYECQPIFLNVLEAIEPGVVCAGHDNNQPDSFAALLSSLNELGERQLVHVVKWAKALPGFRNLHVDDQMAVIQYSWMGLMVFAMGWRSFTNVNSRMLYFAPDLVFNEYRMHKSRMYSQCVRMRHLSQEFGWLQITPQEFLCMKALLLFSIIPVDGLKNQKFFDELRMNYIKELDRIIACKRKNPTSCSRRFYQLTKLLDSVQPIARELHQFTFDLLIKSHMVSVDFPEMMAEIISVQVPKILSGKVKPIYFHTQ
Outline: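 HEK293 cells stably carrying UAS-beta-lactamase reporter, 2,000/well, given compounds plus R1881 agonist and incubated 16 h at 37C. LiveBLAzer B/G FRET substrate then added for 2 h at room temperature before fluorescence reading.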

[6] = biological target: Androgen receptor (Homo sapiens) (UniProt P10275); assay: qHTS assay to identify small molecule agonists of the androgen receptor (AR) signaling pathway (AID 743036; active means well fitted activation curve with a large enough effect in the signal ratio in the repeat runs, with a control signal flat, not every such curve was filed as active; inconclusive means weak or mixed curves, or effect the other way; inactive means no such curve, though single readings can be large or run the other way; the % refers to the signal ratio)
Outline: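 Screening used 2,000 AR-bla HEK293 cells per well, treated 16 h at 37C with test compounds in DMSO alongside positive and DMSO-only controls; beta-lactamase activity was then read by LiveBLAzer B/G FRET fluorescence after 2 h at room temperature.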

[7] = biological target: Androgen receptor (Homo sapiens) (UniProt P10275); assay: qHTS assay to identify small molecule agonists of the androgen receptor (AR) signaling pathway using the MDA cell line (AID 743040; further: nearly all actives have a fitted effect of over 20% in size)
Outline: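 Cells plated, 5 h at 37C/0% CO2; compound or DMSO pinned; 16 h at 37C; ONE-Glo added; luminescence measured after 30 min at room temperature. Reporter line: MDA-kb2 with MMTV-luciferase responsive to AR and GR.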

[8] = qHTS assay to identify small molecule antagonists of the androgen receptor (AR) signaling pathway using the MDA cell line - cell viability counter screen (AID 743041; further: nearly all actives have a fitted effect of over 45% in size; further: potency means the concentration at half of the fitted maximal effect)
Outline: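 Cells were plated at 3,000 per well and left 5 h. Compounds in DMSO were then pinned in, followed by R1881. After 16 h at 37C, CellTiter-Fluor fluorescence gave viability.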

[9] = biological target: Androgen receptor (Homo sapiens) (UniProt P10275); assay: qHTS assay to identify small molecule antagonists of the androgen receptor (AR) signaling pathway using the MDA cell line (AID 743042; further: nearly all actives have a fitted effect of over 55% in size)
Outline: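 Antagonist mode: compounds plus R1881 agonist added to MDA-kb2 AR-luc cells, incubated 16 h at 37C. Luciferase reporter luminescence quantified, with multiplexed CellTiter-Fluor readout for cell viability.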

[10] = qHTS assay to identify small molecule antagonists of the thyroid receptor (TR) signaling pathway - cell viability counter screen (AID 743064); further: nearly all actives have a fitted effect of over 50% in size; further: potency means the concentration at half of the fitted maximal effect
Outline: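 Viability of T3-stimulated (1 nM final) GH3.TRE-Luc cells is measured by CellTiter-Fluor fluorescence after 23.5 h compound exposure at 37 °C plus 30 min reagent incubation.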

[11] = qHTS assay to identify small molecule antagonists of the thyroid receptor (TR) signaling pathway (AID 743065); further: nearly all actives have a fitted effect of over 55% in size; further: potency means the concentration at half of the fitted maximal effect
Outline: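 Antagonism measured as loss of luciferase signal in GH3 cells stably carrying a TRE-luciferase reporter, co-treated with compound and T3 (1 nM final) for 23.5 h at 37 C. Viability was read in the same well by CellTiter-Fluor.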

[12] = test system: thyroid hormone receptor (rat, GH3 cells); assay: qHTS assay to identify small molecule agonists of the thyroid receptor (TR) signaling pathway (AID 743066; calls by dose curve)
[13] = qHTS assay to identify small molecule antagonists of the estrogen receptor alpha (ER-alpha) signaling pathway - cell viability counter screen (AID 743074; calls by dose curve;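 further: HEK293 cells carrying ER-alpha-UAS-bla reporter stimulated with 17beta-estradiol; nearly all actives have a fitted effect of over 45% in size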; further: potency means the concentration at half of the fitted maximal effect)
[14] = qHTS assay to identify small molecule antagonists of the estrogen receptor alpha (ER-alpha) signaling pathway using the BG1 cell line - cell viability counter screen (AID 743081);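 further: compound given together with 17beta-estradiol as the ER stimulus; nearly all actives have a fitted effect of over 45% in size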; further: potency means the concentration at half of the fitted maximal effect
Aromatase (Homo sapiens) = Aromatase (Homo sapiens) (UniProt P11511); assay: qHTS assay to identify aromatase inhibitors (AID 743083); further: series mostly up to about 70 µM; nearly all actives have a fitted effect of over 55% in size
Chain of Aromatase (Homo sapiens) (P11511 whole entry, looked up): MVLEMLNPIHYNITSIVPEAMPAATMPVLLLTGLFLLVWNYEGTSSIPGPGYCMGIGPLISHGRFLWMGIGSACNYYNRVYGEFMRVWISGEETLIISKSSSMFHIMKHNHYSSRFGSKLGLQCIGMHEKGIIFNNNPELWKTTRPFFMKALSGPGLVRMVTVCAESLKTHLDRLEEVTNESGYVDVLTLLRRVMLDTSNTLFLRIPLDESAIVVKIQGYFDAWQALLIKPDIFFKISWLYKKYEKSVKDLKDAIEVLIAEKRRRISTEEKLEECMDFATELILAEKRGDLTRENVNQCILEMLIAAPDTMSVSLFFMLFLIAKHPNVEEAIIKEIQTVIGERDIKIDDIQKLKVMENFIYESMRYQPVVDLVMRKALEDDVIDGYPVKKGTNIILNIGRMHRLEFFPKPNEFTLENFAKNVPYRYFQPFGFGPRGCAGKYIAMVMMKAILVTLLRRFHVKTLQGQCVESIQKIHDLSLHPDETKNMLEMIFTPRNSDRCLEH

[15] = qHTS assay for identifying genotoxic compounds that show differential cytotoxicity against isogenic chicken DT40 cell lines with known DNA damage response pathways - Rev3 mutant cell line (AID 743014); further: nearly all actives have a fitted effect of over 55% in size; further: potency means the concentration at half of the fitted maximal effect
[16] = biological target: Estrogen receptor (Homo sapiens) (UniProt P03372); assay: qHTS assay to identify small molecule antagonists of the estrogen receptor alpha (ER-alpha) signaling pathway (AID 743069; active means well fitted curve in the direction sought with a large enough effect in the signal ratio in the repeat runs, not every such curve was filed as active; inconclusive means weak or mixed curves, or effect the other way; inactive means no such curve, though single readings can be large or run the other way; the % refers to the signal ratio; further: potency means the concentration at half of the fitted maximal effect)
Chain of Estrogen receptor (Homo sapiens) (P03372 whole entry, looked up): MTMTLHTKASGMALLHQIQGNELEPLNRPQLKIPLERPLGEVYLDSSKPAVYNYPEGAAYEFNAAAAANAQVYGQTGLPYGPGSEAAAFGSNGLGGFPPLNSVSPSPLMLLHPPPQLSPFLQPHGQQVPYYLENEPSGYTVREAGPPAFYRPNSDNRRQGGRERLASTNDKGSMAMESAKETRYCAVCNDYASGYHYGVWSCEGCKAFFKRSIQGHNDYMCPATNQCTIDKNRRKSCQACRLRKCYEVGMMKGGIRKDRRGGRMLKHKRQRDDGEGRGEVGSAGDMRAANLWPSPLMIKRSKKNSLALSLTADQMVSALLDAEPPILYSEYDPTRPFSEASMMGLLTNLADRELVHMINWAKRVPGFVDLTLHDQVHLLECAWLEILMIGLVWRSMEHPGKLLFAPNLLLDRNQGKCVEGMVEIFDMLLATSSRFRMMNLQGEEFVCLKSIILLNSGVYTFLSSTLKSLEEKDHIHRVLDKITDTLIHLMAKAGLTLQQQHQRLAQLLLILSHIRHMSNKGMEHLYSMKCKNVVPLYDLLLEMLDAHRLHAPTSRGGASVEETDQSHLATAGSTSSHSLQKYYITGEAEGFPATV
Outline: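 ER-alpha-UAS-bla GripTite HEK293 line; 2% charcoal-stripped FBS overnight; plated, 4 hr 37C/5% CO2; cpd in DMSO + 17beta-estradiol, 18 hr 37C; LiveBLAzer B/G FRET substrate 2 hr RT; fluorescence intensity.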

[17] = biological target: Estrogen receptor (Homo sapiens) (UniProt P03372); assay: qHTS assay to identify small molecule agonists of the estrogen receptor alpha (ER-alpha) signaling pathway (AID 743075; calls by dose curve;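 further: HEK293 GripTite cells with ER-alpha and UAS-driven beta-lactamase reporter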)
[18] = biological target: Estrogen receptor (Homo sapiens) (UniProt P03372); assay: qHTS assay to identify small molecule agonists of the estrogen receptor alpha (ER-alpha) signaling pathway using the BG1 cell line (AID 743079); further: nearly all actives have a fitted effect of over 20% in size; further: potency means the concentration at half of the fitted maximal effect
[19] = qHTS assay to identify small molecule antagonists of the estrogen receptor alpha (ER-alpha) signaling pathway using the BG1 cell line (AID 743080; calls by dose curve;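 further: BG1 cells stimulated with 17beta-estradiol alongside compound; nearly all actives have a fitted effect of over 25% in size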; further: potency means the concentration at half of the fitted maximal effect)
Outline: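 Readout is ONE-Glo luminescence, taken 30 min at room temperature after reagent addition, preceded by a CellTiter-Fluor viability read; BG1-Luc-4E2 cells had received compound and 17beta-estradiol for 21.5 h at 37 C.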

| Compound | Potency [1] | Potency [2] | Potency [3] | Potency [4] | outcome [5] | outcome [6] | outcome [7] | Potency [8] | outcome [9] | Potency [10] | Potency [11] | outcome [12] | Potency [13] | Potency [14] | Potency (Aromatase (Homo sapiens)) | Potency [15] | Potency [16] | Potency [17] | Potency [18] | Potency [19] |
| --- | --- | --- | --- | --- | --- | --- | --- | --- | --- | --- | --- | --- | --- | --- | --- | --- | --- | --- | --- | --- |
| CCCCCCCCCC(=O)O | inactive | inactive | 61.2 µM (active) and inactive | inactive and 55 µM (active) | inactive | inactive | inactive | inactive | inactive | inactive | inactive | inactive | inactive | inactive | inactive |  |  |  |  |  |
| CCCCC(CC)COC(=O)/C=C\C(=O)OCC(CC)CCCC (stereo unspecified) | inactive |  | inactive | inactive | inactive | inactive | inactive | inactive | inactive | inactive | inactive | inactive | inactive | inactive | inactive | inactive |  |  |  |  |
| COCC(C)O (stereo unspecified) | inactive | inactive | inactive |  |  |  |  | inactive |  | inactive | inactive | inactive | inactive | inactive | inactive | inactive | inactive | inactive | inactive and 61.1 µM (active) | inactive |
| O=C1N=C(O)CN1/N=C/c1ccc(-c2ccc([N+](=O)[O-])cc2)o1 | inactive | 61.1 µM (active) | 26.6 µM (active) and 27.3 µM (active) | inactive |  |  |  |  |  | 15 µM (active) and 30.6 µM (active) | 27.3 µM (active) | inactive | inactive | 48.6 µM (active) | inactive | inactive and 68.6 µM (active) |  |  |  |  |
| C/C=C(C)/C=C/C=C(C)C | inactive | 61.1 µM (active) | 54.5 µM (active) | inactive |  |  |  | inactive |  | inactive |  | inactive | inactive | inactive | inactive |  |  |  |  |  |
| O=C(c1cc(O)c(O)c(O)c1)c1ccc(O)c(O)c1O | inactive | 48.4 µM (active) and 13.7 µM (active) | 30.5 µM (active) and 13.7 µM (active) |  |  |  |  | inactive |  |  | 43.1 µM (active) and 68.6 µM (active) | inactive | inactive | 68.4 µM (active) and 61.1 µM (active) | inactive | 30.5 µM (active) and 13.7 µM (active) | inactive | inactive | inactive | inactive |
| NCCc1ccc(O)c(O)c1 | inactive | 54.6 µM (active) | 19.4 µM (active) | inactive |  |  |  |  |  | 27.4 µM (active) | 48.7 µM (active) | inactive | inactive | inactive and 54.6 µM (active) | inactive | 15.4 µM (active) | inactive | inactive |  |  |
| CS(=O)(=O)c1ccc([C@@H](O)[C@@H](CO)NC(=O)C(Cl)Cl)cc1 | inactive | 4.52 µM (active) and 4.92 µM (active) | 7.17 µM (active) and 4.92 µM (active) |  |  |  |  | inactive |  | inactive | inactive | inactive | inactive | inactive | inactive | 7.17 µM (active) and 4.38 µM (active) | inactive | inactive | inactive | inactive |
| C[C@@H](O)[C@H]1C(=O)N2C(C(=O)O)=C(S[C@@H]3CN[C@H](C(=O)N(C)C)C3)[C@H](C)[C@H]12 | inactive | inactive | inactive | inactive |  |  |  | inactive |  | inactive | inactive | inactive | inactive | inactive | inactive |  |  |  |  |  |
| OCC1CCCO1 (stereo unspecified) | inactive |  | inactive | inactive |  | inactive | inactive | inactive | inactive | inactive |  |  | inactive | inactive | inactive | inactive | inactive | inactive | inactive | inactive |
| Oc1ccc2ccccc2c1N=Nc1ccccc1 | inactive | inactive | inactive |  |  |  |  | inactive |  | inactive and 54.5 µM (active) | inactive | inactive | inactive | inactive and 34.4 µM (active) | inactive | inactive | inactive | inactive | 19.3 µM (active) and 30.6 µM (active) |  |
| CC(C)n1c(/C=C/[C@@H](O)C[C@@H](O)CC(=O)O)c(-c2ccc(F)cc2)c2ccccc21 | inactive | 1.06 µM (active) and 6.11 µM (active) | 3.35 µM (active) and 8.63 µM (active) |  |  |  |  | inactive |  | inactive | 13.3 µM (active) and 21.7 µM (active) | inactive | inactive | inactive |  | 9.4 nM (active) and 3.06 µM (active) |  |  |  |  |
| O=C(O)c1cc(-c2ccccc2)nc2ccccc12 | inactive | inactive | inactive |  | inactive | inactive | inactive | inactive | inactive | inactive | inactive | inactive | inactive | inactive | inactive | inactive |  |  |  |  |
| Nc1c(S(=O)(=O)O)cc(Br)c2c1C(=O)c1ccccc1C2=O | inactive | inactive | inactive |  |  |  |  | 30.6 µM (active) |  | inactive and 61.1 µM (active) | inactive | inactive | inactive | 27.3 µM (active) | inactive | inactive | inactive | inactive | inactive | inactive |
| Oc1c(Cl)cc(Cl)c(Cl)c1Cl | inactive | 67.1 µM (active) |  |  |  |  |  | inactive |  |  | 47.5 µM (active) and 30.6 µM (active) | inactive | 53.8 µM (active) | inactive | inactive |  | 34 µM [inconclusive] (active) | inactive |  | inactive and 68.6 µM (active) |
| CC1CC(OC(=O)c2ccccc2O)CC(C)(C)C1 (stereo unspecified) | inactive | inactive | inactive | inactive |  |  |  | inactive |  |  |  | inactive | inactive | inactive | inactive | inactive |  |  |  |  |
| CS(=O)(=O)Nc1ccc([N+](=O)[O-])cc1Oc1ccccc1 | inactive | inactive | inactive |  |  |  |  | inactive |  | inactive | inactive | inactive | inactive | inactive | inactive | inactive |  |  |  |  |
